The record followed here is PubChem BioAssay AID434982 (The Scripps Research Institute Molecular Screening Center, 2010).

Screen size: about 15,000 compounds; about 60 (0.4%) were called active. This is one part of a sample in which actives are shown more often than they occur. A number with no mark means an inactive call. No stated cut-off is given here; in the data, active means activation above about 2.2%; inactive means the rest.

This experiment is described as follows: agonists of NOTCH signaling (AID 434982). To be noted: NOTCH signaling luciferase reporter cells, luminescence; at 2.5 µM; stronger effect = higher value. (In a reporter assay the amount or activity of a reporter protein is the signal.)
Consider `O=C1/C(=C\c2ccc3c(c2)OCO3)N2CCC1CC2`, for which the activation was 3.83% (active).

For `CNC(=O)O/N=C(\N)Cc1csc2ccc(Cl)cc12`, the activation is 0.88%. On to `CN(C)CC1CCCCC1=O` (stereo not given), for which the activation is 0.24%.

In the case of `Cc1ccc(Oc2c(C)nc(-c3ccccc3)nc2OC(=O)N(C)C)cc1`, the activation is 0.1%.

`N#CCN1CCN(c2cccc(Cl)c2)CC1`: the activation was 0.33%.
